The source made the active and inactive calls.
Assay: PSAC antagonists in infected red cells, primary screen, cell-based, P. falciparum Indochina, OD700, 18 h (AID 1157)
Conditions: P. falciparum Indochina infected erythrocytes, osmotic lysis OD700, 18 h; higher = more signal, called active from +8 up or from −8 down

z-score, inactive:
CC(C)C(=C=CC[C@H](O)c1ccc(OCCO)cc1)C[C@H](O)c1cc(Cl)cc(Cl)c1O 1.24
C=C(COC)/C(=C/C[C@@H](OC(=O)c1ccncc1)c1ccc(OCCO)cc1)c1cnc2ccccc2c1 1.19
CC(C)CN1C(=O)[C@@]2(c3ccc([N+](=O)[O-])cc3)CC(=O)N(CC34CC5CC(CC(C5)C3)C4)[C@@H]2c2ccc(CO)cc21 -1.17
C=C(CCCC)/C(=C/C[C@@H](OC(C)=O)c1ccc(CO)o1)c1cc(C(=O)OC)ccc1OC 0.553
C=C(C(=O)CC[C@H](OC(=O)c1cccnc1)c1ccc(CO)o1)C(C)C -0.0363
CCOc1cc(C(O)C2C=CC3C(=O)N(C4CCCCC4)C(=O)C3N2Nc2ccc(OC)cc2)ccc1O (stereo unspecified) 0.265
CN(C)CCCNC(=O)[C@@H]1c2ccccc2C(=O)N(CC23CC4CC(CC(C4)C2)C3)[C@H]1c1ccc(CO)cc1 1.09
NC(=O)N1C(=O)C2C(C1=O)C1C=C(CCCO)C2C(c2cccs2)N1Cc1cc2c(cc1Br)OCO2 (stereo unspecified) 0.872
[N-]=[N+]=NCc1ccccc1[C@H]1OC(c2ccc(OCCCO)cc2)=N[C@@]1(CCS(=O)(=O)c1ccccc1)C(N)=O 0.764
CC(C)(C)OC(=O)CC[C@]1(C(=O)O)N=C(c2ccc(OCCCO)cc2)O[C@H]1c1ccccc1 -0.284
COc1ccc([Si](C)(C)[C@@H]2[C@@H](CCO)O[C@]3(C(=O)N(Cc4cccc(N5C(=O)c6cccc7cccc5c67)c4)c4ccccc43)[C@H]2C)cc1 2.34
COC1(C)CN(Cc2ccccc2Br)[C@H](/C=C/c2ccccc2)[C@H](Cc2ccccc2)O1 (stereo partly specified) -0.0143
CN(C)C(=O)[C@@]1(Cc2ccccc2N=[N+]=[N-])COC(c2ccc(OCCCO)cc2)=N1 1.23
CC(C)N1CC=CC23O[C@@H]4C=CCCOC(=O)C4[C@H]2C(=O)N(CCO)[C@@H]3C1=O (stereo partly specified) 0.406
C=C[C@@H](C)[C@H](OC(=O)Nc1ccc(SC)cc1)c1ccc(OCCO)cc1 1.75
COC(=O)[C@@]1(Cc2ccc(OC)cc2)[C@H]2c3cc(C(=O)N(C)C)n(CCc4c[nH]c5ccc(O)cc45)c3C[C@H]2CN1C(=O)c1ccccc1 1.23
COc1cc2c(cc1OC)CN(C(=O)[C@H]1[C@@H]3C(=O)O[C@@H](c4ccccc4)[C@@H](c4ccccc4)N3[C@@H](c3ccc(OCCO)cc3)[C@]13C(=O)Nc1ccc(C#CCCO)cc13)CC2 0.802
COc1cc(CO)cc(I)c1O[C@H]1C=C(C(=O)NCCO)C[C@@H](N(CC2CCCCC2)C(=O)c2ccc(C(F)(F)F)cc2)[C@@H]1O 0.329
COC(=O)[C@@]1(Cc2ccc(F)cc2)[C@H]2c3cc(C(=O)N4CCCC4)n(CCc4c[nH]c5ccc(OC)cc45)c3C[C@H]2CN1C(=O)c1ccccc1 -0.583
COCC(=C=CC[C@H](O)c1ccc(OCCO)cc1)C[C@H](O)COCc1ccccc1 -0.749
CC=CC(O)C1C=CC2C(=O)N(C)C(=O)C2N1N1CCCCC1 (stereo unspecified) 0.801
[N-]=[N+]=NCc1ccccc1C[C@]1(C(=O)NCC(O)CO)N=C(c2ccc(OCCCO)cc2)O[C@H]1c1ccccc1CN=[N+]=[N-] (stereo partly specified) -0.481
NCCCCCCNC(=O)[C@H]1C[C@H]2C(=O)N[C@@H](Cc3ccccc3)C(=O)N2[C@H]1c1ccc(O)cc1 -2.2
CCCCC(=C=CC[C@@H](O)c1ccc(OCCO)cc1)C[C@@H](O)COCc1ccccc1 -0.237
O=C(O)[C@]1(Cc2ccccc2)N=C(c2ccc(OCCCO)cc2)O[C@@H]1c1ccccc1 0.0743
CC(C)C(=C=CC[C@@H](O)c1ccccc1OCCO)C[C@@H](O)COCc1ccccc1 -0.119
O=C1O[C@@H](c2ccccc2)[C@@H](c2ccccc2)N2[C@@H](c3ccc(O)cc3)[C@]3(C(=O)Nc4ccccc43)[C@@H](C(=O)Nc3nc4ccccc4s3)[C@H]12 1.82
O=C(N1CCCCC1)[C@@]1(Cc2ccccc2)COC(c2ccc(OCCCO)cc2)=N1 0.42
CO[C@H]1O[C@H](CO)[C@@H](OC(=O)Nc2ccc(C(F)(F)F)cc2)[C@H](OC(=O)Nc2ccc3c(c2)OCO3)[C@H]1OC(=O)Nc1ccc2c(c1)OCO2 0.619
COc1cc(CO)cc(I)c1O[C@H]1C=C(C(=O)NCCO)C[C@@H](NCc2ccccc2F)[C@@H]1O 1.09
CCCNC(=O)[C@@]1(c2ccc([N+](=O)[O-])cc2)CC(=O)N(C2CCCCC2)[C@@H]1c1ccc(CO)cc1I 0.722
CCOC(=CC(=O)OC)CC(O)c1cccc(Cl)c1 (stereo unspecified) -1.72
Cc1ccc(S[C@]2(C(=O)NC(C)C)CC(=O)N(Cc3ccccc3C(F)(F)F)[C@@H]2c2ccc(CO)cc2I)cc1 -0.945
CO[C@H]1O[C@H](CO)[C@@H](OC(=O)c2ccc(Br)cc2)[C@@H]2OC(=O)[C@@H](Cc3ccc4ccccc4c3)C/C=C/C[C@H](Cc3ccc4ccccc4c3)C(=O)O[C@@H]12 -2.1
COC(=O)[C@@]1(Cc2ccc(OC)cc2)[C@H]2c3cc(C(=O)N(C)C)n(Cc4nc5ccccc5[nH]4)c3C[C@H]2CN1C(=O)c1ccccc1 1.25
COCCCNC(=O)[C@]1(Cc2ccccc2N=[N+]=[N-])N=C(c2ccc(OCCCO)cc2)O[C@@H]1c1ccccc1N=[N+]=[N-] 7.56
